The panel holds about 83,000 compounds, 20% with a hit somewhere; the sample as a whole holds those more often.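 The endpoint reported here, percent growth, reads 100 for growth as untreated, 0 for no net growth and -100 for all cells dead.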 Values without a mark were called inactive. Active and inactive are the calls of the source.
What follows are compounds tested on PC-3 prostate (assay: NCI-60 one-dose screen, 48 h (100 = growth as untreated, 0 = no growth, -100 = all killed)). Settings: 10 µM unless noted.
Method: Growth inhibition of the PC-3 human tumor cell line is measured as a screen for anti-cancer activity. Cells are grown in 96 well plates and exposed to the test compound for 48 hours. Compounds are tested at a single concentration, which is 10^-5 M for most compounds. The reported endpoint is percent growth (GI% or GIPRCNT), where numbers from 0 - 100% represent growth inhibition, and numbers from -100% - 0 represent cell death. For example, a value of 40 represents 60% growth inhibition. A value of 0 means no net growth occurred over the course of the experiment. A value of -40 indicates 40% of cells at the beginning of the experiment died by the end of the experiment. A value of -100 means all cells are dead at the end of the experiment.
NCI-60 Human Tumor Cell Lines Screen was performed using the standard one-dose NCI protocol, which is described in more detail at https://dtp.cancer.gov/discovery_development/nci-60/default.htm.
Compounds with GIPRCNT values below 10 were considered active. Activity score was based on GIPRCNT using the following formula: […]
Score is 0 for GIPRCNT values of 100 or above, 50 for GIPRCNT values of 0, and 100 for GIPRCNT values of -100.
Compound `O=C1N=c2cc3c(cc2=C/C1=C/c1sc(=S)n(CCc2ccc(O)cc2)c1O)OCCO3` has a growth of 41.4%.
For `COc1ccc(/C=c2\nc3n(-c4ccccc4)c4nc5c6c(sc5c(=N)n4n-3c2=O)CCCC6)cc1`, the growth was 63.5%.
With `COc1cc(C(=O)/C=C/c2c(-c3ccc(F)cc3)nc3sc(C)cn23)cc(OC)c1OC` the growth was 10.7%.
For `CC(=O)n1c(-c2ccc(Cl)cc2)nc2c(c1=O)C(c1ccc(Cl)cc1)c1sc3c(Cl)cccc3c1O2` (stereo not given), the growth was 4.54% (active).
For `COc1ccc2c(c1)O/C(=C\c1cccc(OCC(=O)Nc3nc(C)c(C)s3)c1)C2=O`, the growth was -38.7% (active).
Compound `O=C(Nc1ccccc1)Nc1cccc(Oc2nnc(Cl)c3ccccc23)c1` has a growth of 25.9%.
In the case of `COc1ccc(-c2cc(-c3cc(OC)c(OC)c(OC)c3)c(C#N)c(N3CCOCC3)n2)cc1O`, the growth is reported as 38.9%.
In the case of `N#Cc1nc(C#N)c(Sc2ccccc2)c(Sc2ccccc2)c1Sc1ccccc1`, the growth is reported as 21.5%.
In the case of `COc1ccc2c(c1)[nH]c(=O)c1c3cccnc3cn21`, the growth is reported as 22%.
`COc1ccc(NC(=O)CSc2nc(C)c(C(C)=O)n2-c2ccc([N+](=O)[O-])cc2)cc1` gave a growth of 85.3%.
Work on `CC(CN1CCCCC1)C(=O)c1ccccc1` (stereo not given) yielded a growth of 95.4%.
`COc1ccc(C2=NN(C(=O)c3cc(OC)c(OC)c(OC)c3)C(c3ccc(Cl)cc3)C2)cc1OC` (stereo not given) gave a growth of 26.5%.
For `COc1ccc2c(c1)C(=O)/C(=C/c1ccc(OCC(=O)Nc3nccs3)cc1)O2`, the growth was -62% (active).
With `N#C/C(=C\c1ccc(Br)cc1)n1nnc2cc(F)c(F)cc21` the growth was 31.2%.
`NC(=N\N=C/c1cccc([N+](=O)[O-])c1)/C(N)=N\N=C/c1cccc([N+](=O)[O-])c1` gave a growth of 72.2%.
`Cc1cc(C)c(-c2c(C)cc(C)cc2CBr)c(CBr)c1` showed a growth of 78.4%.
`COc1ccc(-c2csc(C3=C(O)CN(C(C)C)C3=N)n2)cc1OC` showed a growth of 35.3%.
For `Cc1ccc(/C=C/c2c(C(=O)/C=C/c3ccc(C(F)(F)F)cc3)c(C)nc3ccccc23)cc1`, the growth was -43.8% (active).
With `CCN(CC)CCN1C(=O)c2c(c(C)c3c(oc4cc(O)ccc43)c2C)C1=O` the growth was -75.1% (active).
Compound `CCOP(=O)(OCC)C1CP(=O)(c2ccccc2)CC(C)=C1Cl` (stereo not given) has a growth of 90%.
With `CCN1C(=O)N(CC)C2Nn3c(s/c(=C\c4cccc([N+](=O)[O-])c4)c3=O)=NC21` (stereo not given) the growth was 35.8%.
`COc1cc(C2CC(c3ccc(Nc4ccnc5cc(Cl)ccc45)cc3)=NN2C=O)cc(OC)c1OC` (stereo not given) showed a growth of 80.6%.
For `N#Cc1nc2c(S(=O)(=O)c3ccc(Cl)cc3)c(N)n(Nc3cccc(Cl)c3)c2nc1C#N`, the growth was -56.8% (active).
`O=C(c1ccccc1)c1c(/C=C/c2ccccc2)nc2ccccc2c1/C=C/c1ccc(Br)cc1` showed a growth of 90.2%.
With `CCCCCCN(CCCCCC)c1ccc(/C=C2/SC(=O)N(c3nc(N4CCCC4)nc(N4CCCC4)n3)C2=O)c(C)c1` the growth was 53.2%.
`Fc1ccc(CNc2c3ccccc3nc3ccccc23)cc1F` gave a growth of 35.7%.
Work on `O=[N+]([O-])c1ccc(C2CC(c3ccccc3)=Nc3ccccc3S2)cc1` (stereo not given) yielded a growth of 88.1%.
Compound `c1ccc(Nc2nc(-c3ccccn3)cs2)nc1` has a growth of 38%.
For `CCCCCCCCCCCCCCCCCCOc1ccccc1CC(=O)OCCC[N+](C)(C)C`, the growth was 36.8%.
In the case of `COc1ccc(-c2ccc3c(c2)sc2nc(-c4ccc(F)cc4)cn23)cc1`, the growth is reported as 81.7%.
`C[C@]12CC[C@@H]3c4cc(OC(F)F)c(O)cc4CC[C@H]3[C@@H]1CC[C@@H]2OS(N)(=O)=O` gave a growth of 26.7%.
`c1ccc2c(c1)nc(CN1CCOCC1)n1cc(N3CCCC3)nc21` was tested, and the growth was 82.1%.
`O=S(=O)(Nc1cccc(Cl)c1)c1ccc(-c2cnc(C3CC3)o2)cc1` was tested, and the growth was 26.3%.
For `CCN(CC)c1ccc2nc3c4ccccc4c(=NC(=O)c4ccccc4-c4c5ccc(N(CC)CC)cc5[o+]c5cc(N(CC)CC)ccc45)cc-3oc2c1`, the growth was 12.1%.
In the case of `CC1O[C@@H](OC2[C@H](OC(=O)/C=C/c3ccc(O)c(O)c3)C(COC3O[C@H](C)C(O)C(O)[C@@H]3O)O[C@@H](OCCc3ccc(O)c(O)c3)[C@H]2O)[C@@H](O)C(O)[C@H]1O` (stereo not given in full), the growth is reported as 99.9%.
In the case of `CCCCCCCCCCN(CCCCCCCCCC)CC(=O)c1ccc2cc(Br)c3ccccc3c2c1`, the growth is reported as -71.7% (active).
Work on `NC(=S)Nc1cccc(O)c1` yielded a growth of 105%.
For `COc1cccc(-c2nn(-c3ccccc3)cc2-c2ccnc(NCCCNC(=O)c3cccc(C(F)(F)F)c3)c2)c1`, the growth was 13.3%.
With `COc1ccc(NC(=O)CSc2nc(C)c(C(C)=O)n2-c2ccc(Cl)cc2)cc1` the growth was 96.3%.
In the case of `Nc1ccc2c(c1)c(N)nn2C(=O)Nc1ccc(Cc2ccccc2)cc1`, the growth is reported as 60.2%.
